Data on 27 molecules can be found in PubChem BioAssay AID1347056 (Sanford-Burnham Center for Chemical Genomics, 2019).

Screen size: about 360,000 compounds; about 3,600 (1%) were called active. This excerpt belongs to a sample that is enriched for actives. A number with no mark means an inactive call.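 Rule for the calls: active = compounds whose plate-normalised and pattern-corrected inhibition of the luciferase reporter signal at the single screening dose is 50% or more; inactive = the rest.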

The experiment is described as follows: inhibitors of TROY-driven NF-kB signaling, primary screen, Q293 LMP1-TROYcd cells, NF-kB luciferase, uHTS (AID 1347056). Conditions: Q293 LMP1-TROYcd NF-kB luciferase reporter, 4 h; at 10 µM; stronger effect = higher value.
By inhibition is commonly meant the drop in the measured response relative to a control, in per cent. Turning to `c1ccc(-c2nnc(SCc3nc4ccccc4[nH]3)o2)cc1`, the inhibition is 57.9% (active). Regarding `COc1ccc(CNC(=O)CN(Cc2ccc(Cl)cc2)S(C)(=O)=O)cc1`, the inhibition is 6.51%. Regarding `Cc1ccccc1-n1nc(C)c2c1N=C1C(Cl)=CC(Cl)=CN1C2c1ccc(C(=O)O)cc1` (configuration not stated), the inhibition is 1.29%. Consider `Clc1ccc(Cn2ncc3c(NCc4cccnc4)ncnc32)cc1`, for which the inhibition is 58.7% (active). Turning to `Cc1ccc(-c2nc3ccc(Br)cn3c2Cc2ccccc2C(F)(F)F)cc1`, the inhibition was -33.5%. Consider `CC(C)(C)OC(=O)NCCCCCC(=O)N/N=C/c1coc2ccccc2c1=O`, for which the inhibition was -22.3%. `O=C(NC(=S)Nc1cc(C(F)(F)F)ccc1N1CCOCC1)c1ccc(-c2cccc(Cl)c2)o1`: the inhibition is -13.2%. For the molecule `OCc1nc(CO)n(Cc2ccccc2)n1`, the inhibition is 11.6%.

For `O=C(Cn1cnc2ccccc2c1=O)NCC1COc2ccccc2O1` (configuration not stated), the inhibition was -4.41%.

In the case of `NC(=NC(=O)c1ccccc1)N1CCOCC1`, the inhibition was -4.29%.

Turning to `CCN1C(=O)[C@@H]2[C@@H]3CN(S(=O)(=O)c4ccccc4C)[C@@H](c4ccc(Cl)cc4)[C@@H]3C(=O)C[C@@H]2C1=O`, the inhibition was 14.4%. Regarding `COc1ccccc1C(=O)NC(=S)NC12CC3CC(CC(C3)C1)C2`, the inhibition was 14.8%. Regarding `O=C(CN(c1ccc2c(c1)OCCO2)S(=O)(=O)c1ccccc1)Nc1ccc2c(c1)OCO2`, the inhibition is -3.48%.

Consider `O=C(CNCc1ccc(F)cc1)Nc1ccccc1-c1ccccc1`, for which the inhibition is 25.9%.

For the molecule `O=C(NN=Cc1ccc2c(c1)CCC2)c1ccccc1O`, the inhibition was -55%. `Clc1nc(NC2CCCC2)nc(N2CCOCC2)n1`: the inhibition was 9.54%. For the molecule `O=C(CN(c1cc(C(F)(F)F)ccc1Cl)S(=O)(=O)c1ccccc1)NCc1cccnc1`, the inhibition was 0.66%. As to `Cc1ccc2c(c1)N(CC(=O)N(Cc1ccccn1)Cc1ccco1)C(=O)C(C(C)C)O2` (configuration not stated), the inhibition was 4.87%. As to `CCCCNC(=O)C[C@@H]1C[C@@]2(C(=O)OCC)CCC=C2N(Cc2ccco2)C1=O`, the inhibition is 1.34%. With `CCOC(=O)CCCNC(=O)CN1C(=O)NC(CCc2ccccc2)C1=O` (configuration not stated), the inhibition is -5.07%. Turning to `CCOc1cc(/C=C(/C#N)c2ccc(Cl)cc2)cc(Cl)c1OCC(=O)O`, the inhibition was 70.8% (active). Take `CC(=O)c1ccc(NC(=O)C(C)N(C)CC(=O)Nc2ccccc2Cl)cc1` (configuration not stated): the inhibition was 7.44%. On to `CN(C)/C=C/C(=O)c1cnc2sccn2c1=O`, for which the inhibition was 11.6%.

As to `O=C1c2ccccc2S(=O)(=O)c2cc(N3CCN(c4ccccn4)CC3)ccc21`, the inhibition is 69.7% (active). The value for `CCN1CCN(CCNC(=O)c2ccc(/C=C3/Sc4ccccc4N(Cc4cccc(C)c4)C3=O)cc2)CC1` was 50.6% (active).

With `CC1CCc2c(sc(NC(=O)c3ccc(Cn4cc(Br)cn4)o3)c2C(N)=O)C1` (configuration not stated), the inhibition was -4.02%. For `COc1ccc(C)cc1S(=O)(=O)NCCc1ccccc1`, the inhibition is 10.5%.
